# According to PubChem BioAssay:
# Active and inactive are the calls of the source.
# Key:
# [1] = small molecules captured by biotinylated probe aFSTL3 – biochemical, small-molecule microarray, fluorescence 635/667, stem cell growth factor project, primary screen (AID 1064); conditions: higher = more signal;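 also: measures binding of the biotinylated anti-FSTL3 antibody to printed compounds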
# [2] = binders from COS7 lysate, DM2A8 probe, primary screen, torsin A project, cell lysate, small-molecule microarray, fluorescence 635/667 (AID 1065); conditions: higher = more signal, COS7 lysate expressing mutant human TOR1A
# [3] = small molecules captured by biotinylated probe aFGF2 – biochemical, small-molecule microarray, fluorescence 635/667, stem cell growth factor project, primary screen (AID 1067); conditions: higher = more signal;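 also: measures binding of biotinylated aFGF2 protein to printed compounds on slides; z-score merges feature fluorescence and signal-to-noise across triplicate slides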
# [4] = small molecules captured by biotinylated probe aFGF10 – biochemical, small-molecule microarray, fluorescence 635/667, stem cell growth factor project, primary screen (AID 1071); conditions: higher = more signal;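 also: score merges 667 nm spot intensity and signal to noise from triplicate slides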
# [5] = biological target: Neurogenic locus notch homolog protein 2 (Homo sapiens) (UniProt Q04721); test: small molecules binding Notch2 protein – biochemical, small-molecule microarray, 635 nm fluorescence, stem cell growth factors, primary screen (AID 1073); conditions: higher = more signal
# [6] = biological target: Pro-neuregulin-1, membrane-bound isoform (Homo sapiens) (UniProt Q02297); test: small molecules binding neuregulin-1 protein – biochemical, small-molecule microarray, fluorescence 635/667, psychiatric disease protein project, primary screen (AID 1075); conditions: NRG1 binding, 635 nm fluorescence, higher = more signal;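 also: score combines 667 nm spot fluorescence with signal to noise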
# [7] = system: Neuregulin-1 EGF-like domain; test: small molecules binding NRG1 EGF domain – biochemical, small-molecule microarray, 635 nm fluorescence, primary screen (AID 1081); conditions: higher = more signal;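 also: binding of the protein to compounds printed on small-molecule microarray slides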
# [8] = FRG1 expression reporter modulators in myotubes – cell-based, C2C12 myotubes, firefly/Renilla luciferase, luminescence, FRG1 inhibition for FSHD, primary screen (AID 1084); conditions: FRG1 promoter luciferase, higher = more signal, called active from +8 up or from −8 down
# [9] = small molecules captured by biotinylated probe aFST – biochemical, small-molecule microarray, fluorescence 635/667, stem cell growth factor project, primary screen (AID 1086); conditions: higher = more signal;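 also: score merges 667 nm fluorescence with signal-to-noise of each printed compound spot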
# [10] = binders of probe aHhip on microarray, primary screen, stem cell growth factor project, biochemical, small-molecule microarray, fluorescence 635/667 (AID 1087); conditions: higher = more signal;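 also: score merges spot fluorescence at 667nm with spot signal to noise ratio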
# [11] = system: PRMT1 (protein arginine N-methyltransferase 1); test: small molecules binding arginine methyltransferase PRMT1 – biochemical, small-molecule microarray, 635 nm fluorescence, primary screen (AID 1088); conditions: higher = more signal;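 also: binding of Prmt1 protein to compounds spotted on small-molecule microarray slides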
# [12] = growth effects on S. cerevisiae YJM789 – YJM789 clinical isolate, OD600, 24 h, basal, primary screen (AID 1089); conditions: higher = more signal, called active from +8 up or from −8 down;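 also: growth of clinical yeast isolate S. cerevisiae YJM 789 seeded 1000 cells per well; test concentration not given here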
# [13] = S. pombe growth modifiers, basal conditions – strain 972, OD600, 24 h, no modulator, primary screen (AID 1090);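 also: basal condition with compound alone and no growth modifier present; test concentration not given here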; conditions: S. pombe 972 growth, higher = more signal, called active from +8 up or from −8 down
# [14] = budding yeast growth modifiers under rapamycin – strain BY4716, OD600, 96 h, primary screen (AID 1091); also: test concentration not given here; conditions: S. cerevisiae BY4716 + rapamycin, higher = more signal, called active from +8 up or from −8 down
# [15] = biological target: Torsin-1A-interacting protein 2 (Homo sapiens) (UniProt Q8NFQ8); test: small molecules binding lysate-expressed LULL1 – cell lysate, human LULL1 lysate, 635/667 nm fluorescence, primary screen (AID 1092); conditions: small-molecule microarray, hLULL1 lysate binding, 635 nm fluorescence; higher = more signal;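 also: probe is lysate of COS7 cells overexpressing human LULL1; score merges per-feature 667 nm fluorescence with signal-to-noise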
# [16] = optical density change of DRC41 E. coli – strain DRC41, OD650, 24 h, E. coli filamentation project, primary screen (AID 1093);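 also: MC1000 strain lacking acrAB efflux and sulA so SOS filamentation is blocked; test concentration not given here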; conditions: E. coli DRC41 growth, higher = more signal, called active from +8 up or from −8 down
# [17] = probe aLefty2 binding to arrayed compounds – biochemical, biotinylated probe, 635/667 nm fluorescence, primary screen (AID 1094); conditions: small-molecule microarray, higher = more signal;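 also: score merges spot fluorescence near 667 nm with spot signal-to-noise ratio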
# [18] = system: Noggin (protein binding on small-molecule microarray); test: small molecules binding Noggin protein – biochemical, 635/667 nm fluorescence, primary screen (AID 1095); conditions: 635 nm fluorescence, higher = more signal;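 also: score merges 667 nm feature fluorescence with signal to noise over triplicate slides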
# [19] = biological target: Neurogenic locus notch homolog protein 3 (Homo sapiens) (UniProt Q9UM47); test: small molecules binding NOTCH3 protein – biochemical, 635/667 nm fluorescence, primary screen (AID 1096); conditions: small-molecule microarray, 635 nm fluorescence, higher = more signal
# [20] = probe aEGFR binding to arrayed compounds – biochemical, biotinylated probe, 635/667 nm fluorescence, primary screen (AID 1097); conditions: small-molecule microarray, higher = more signal;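 also: probe is a biotinylated anti-EGFR antibody binding compounds printed on slides; score combines fluorescence near 667 nm and signal to noise of each spot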
# Neurogenic locus notch homolog protein 2 (Homo sapiens), sequence (Q04721 whole entry, looked up, canonical isoform): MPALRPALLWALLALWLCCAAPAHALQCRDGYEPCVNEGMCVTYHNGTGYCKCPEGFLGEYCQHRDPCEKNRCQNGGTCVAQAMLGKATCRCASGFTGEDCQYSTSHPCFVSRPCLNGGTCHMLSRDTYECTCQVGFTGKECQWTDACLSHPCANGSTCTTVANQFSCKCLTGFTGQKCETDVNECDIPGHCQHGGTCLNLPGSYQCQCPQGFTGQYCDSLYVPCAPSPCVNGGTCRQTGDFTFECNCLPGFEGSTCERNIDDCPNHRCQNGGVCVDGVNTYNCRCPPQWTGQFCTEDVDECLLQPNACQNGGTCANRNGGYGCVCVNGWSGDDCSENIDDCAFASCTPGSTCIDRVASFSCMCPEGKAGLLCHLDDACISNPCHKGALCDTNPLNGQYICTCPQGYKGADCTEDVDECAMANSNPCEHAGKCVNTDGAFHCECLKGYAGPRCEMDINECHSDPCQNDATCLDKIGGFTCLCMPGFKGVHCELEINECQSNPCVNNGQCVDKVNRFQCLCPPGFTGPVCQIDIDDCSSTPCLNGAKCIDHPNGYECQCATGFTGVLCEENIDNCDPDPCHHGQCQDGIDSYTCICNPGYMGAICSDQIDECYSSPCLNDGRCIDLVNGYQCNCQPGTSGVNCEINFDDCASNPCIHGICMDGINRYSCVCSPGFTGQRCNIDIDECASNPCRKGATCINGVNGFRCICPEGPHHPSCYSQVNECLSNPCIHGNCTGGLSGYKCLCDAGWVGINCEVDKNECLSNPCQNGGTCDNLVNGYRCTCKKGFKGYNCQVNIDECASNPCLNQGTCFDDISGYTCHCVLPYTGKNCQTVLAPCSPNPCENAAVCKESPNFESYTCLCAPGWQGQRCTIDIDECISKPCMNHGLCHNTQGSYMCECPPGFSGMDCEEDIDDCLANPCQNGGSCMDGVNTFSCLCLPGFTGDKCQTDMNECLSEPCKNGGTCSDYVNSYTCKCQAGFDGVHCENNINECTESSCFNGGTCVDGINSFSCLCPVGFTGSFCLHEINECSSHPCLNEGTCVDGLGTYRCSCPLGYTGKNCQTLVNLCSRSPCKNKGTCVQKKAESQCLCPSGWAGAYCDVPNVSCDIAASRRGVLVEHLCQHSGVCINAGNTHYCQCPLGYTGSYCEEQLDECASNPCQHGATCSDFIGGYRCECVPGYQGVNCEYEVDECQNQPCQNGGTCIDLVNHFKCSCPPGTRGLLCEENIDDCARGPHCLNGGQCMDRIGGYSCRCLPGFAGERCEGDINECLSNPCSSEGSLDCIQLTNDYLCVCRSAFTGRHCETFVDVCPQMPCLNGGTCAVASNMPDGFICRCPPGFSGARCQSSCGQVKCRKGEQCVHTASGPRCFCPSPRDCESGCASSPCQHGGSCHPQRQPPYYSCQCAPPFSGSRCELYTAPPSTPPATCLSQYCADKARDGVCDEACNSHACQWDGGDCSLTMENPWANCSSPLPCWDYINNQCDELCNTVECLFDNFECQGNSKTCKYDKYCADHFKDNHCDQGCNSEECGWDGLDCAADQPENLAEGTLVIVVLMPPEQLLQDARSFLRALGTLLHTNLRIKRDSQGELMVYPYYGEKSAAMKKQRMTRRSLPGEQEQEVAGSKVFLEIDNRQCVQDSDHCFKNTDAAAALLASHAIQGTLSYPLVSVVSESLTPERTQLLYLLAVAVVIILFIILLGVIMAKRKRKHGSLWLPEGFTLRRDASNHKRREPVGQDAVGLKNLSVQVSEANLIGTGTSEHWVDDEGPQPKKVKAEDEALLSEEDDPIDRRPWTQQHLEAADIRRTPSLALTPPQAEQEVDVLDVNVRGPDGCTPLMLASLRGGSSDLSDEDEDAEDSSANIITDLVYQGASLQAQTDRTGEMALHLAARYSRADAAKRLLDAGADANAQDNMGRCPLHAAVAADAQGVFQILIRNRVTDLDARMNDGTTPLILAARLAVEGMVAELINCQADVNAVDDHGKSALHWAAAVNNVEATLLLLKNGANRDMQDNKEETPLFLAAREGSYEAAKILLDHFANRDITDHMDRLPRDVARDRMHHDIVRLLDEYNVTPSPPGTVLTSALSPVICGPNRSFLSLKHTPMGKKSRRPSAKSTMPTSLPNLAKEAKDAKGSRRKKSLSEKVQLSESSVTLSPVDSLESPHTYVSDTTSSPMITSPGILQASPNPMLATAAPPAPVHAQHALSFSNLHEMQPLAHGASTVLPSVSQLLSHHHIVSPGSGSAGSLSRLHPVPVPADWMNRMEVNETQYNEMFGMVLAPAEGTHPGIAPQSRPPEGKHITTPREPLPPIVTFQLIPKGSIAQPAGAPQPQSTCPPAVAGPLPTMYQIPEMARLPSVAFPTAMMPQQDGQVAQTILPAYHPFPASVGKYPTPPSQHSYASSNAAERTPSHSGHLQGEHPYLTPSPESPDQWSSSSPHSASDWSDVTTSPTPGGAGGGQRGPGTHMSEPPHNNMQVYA
# Neurogenic locus notch homolog protein 3 (Homo sapiens), sequence (Q9UM47 whole entry, looked up): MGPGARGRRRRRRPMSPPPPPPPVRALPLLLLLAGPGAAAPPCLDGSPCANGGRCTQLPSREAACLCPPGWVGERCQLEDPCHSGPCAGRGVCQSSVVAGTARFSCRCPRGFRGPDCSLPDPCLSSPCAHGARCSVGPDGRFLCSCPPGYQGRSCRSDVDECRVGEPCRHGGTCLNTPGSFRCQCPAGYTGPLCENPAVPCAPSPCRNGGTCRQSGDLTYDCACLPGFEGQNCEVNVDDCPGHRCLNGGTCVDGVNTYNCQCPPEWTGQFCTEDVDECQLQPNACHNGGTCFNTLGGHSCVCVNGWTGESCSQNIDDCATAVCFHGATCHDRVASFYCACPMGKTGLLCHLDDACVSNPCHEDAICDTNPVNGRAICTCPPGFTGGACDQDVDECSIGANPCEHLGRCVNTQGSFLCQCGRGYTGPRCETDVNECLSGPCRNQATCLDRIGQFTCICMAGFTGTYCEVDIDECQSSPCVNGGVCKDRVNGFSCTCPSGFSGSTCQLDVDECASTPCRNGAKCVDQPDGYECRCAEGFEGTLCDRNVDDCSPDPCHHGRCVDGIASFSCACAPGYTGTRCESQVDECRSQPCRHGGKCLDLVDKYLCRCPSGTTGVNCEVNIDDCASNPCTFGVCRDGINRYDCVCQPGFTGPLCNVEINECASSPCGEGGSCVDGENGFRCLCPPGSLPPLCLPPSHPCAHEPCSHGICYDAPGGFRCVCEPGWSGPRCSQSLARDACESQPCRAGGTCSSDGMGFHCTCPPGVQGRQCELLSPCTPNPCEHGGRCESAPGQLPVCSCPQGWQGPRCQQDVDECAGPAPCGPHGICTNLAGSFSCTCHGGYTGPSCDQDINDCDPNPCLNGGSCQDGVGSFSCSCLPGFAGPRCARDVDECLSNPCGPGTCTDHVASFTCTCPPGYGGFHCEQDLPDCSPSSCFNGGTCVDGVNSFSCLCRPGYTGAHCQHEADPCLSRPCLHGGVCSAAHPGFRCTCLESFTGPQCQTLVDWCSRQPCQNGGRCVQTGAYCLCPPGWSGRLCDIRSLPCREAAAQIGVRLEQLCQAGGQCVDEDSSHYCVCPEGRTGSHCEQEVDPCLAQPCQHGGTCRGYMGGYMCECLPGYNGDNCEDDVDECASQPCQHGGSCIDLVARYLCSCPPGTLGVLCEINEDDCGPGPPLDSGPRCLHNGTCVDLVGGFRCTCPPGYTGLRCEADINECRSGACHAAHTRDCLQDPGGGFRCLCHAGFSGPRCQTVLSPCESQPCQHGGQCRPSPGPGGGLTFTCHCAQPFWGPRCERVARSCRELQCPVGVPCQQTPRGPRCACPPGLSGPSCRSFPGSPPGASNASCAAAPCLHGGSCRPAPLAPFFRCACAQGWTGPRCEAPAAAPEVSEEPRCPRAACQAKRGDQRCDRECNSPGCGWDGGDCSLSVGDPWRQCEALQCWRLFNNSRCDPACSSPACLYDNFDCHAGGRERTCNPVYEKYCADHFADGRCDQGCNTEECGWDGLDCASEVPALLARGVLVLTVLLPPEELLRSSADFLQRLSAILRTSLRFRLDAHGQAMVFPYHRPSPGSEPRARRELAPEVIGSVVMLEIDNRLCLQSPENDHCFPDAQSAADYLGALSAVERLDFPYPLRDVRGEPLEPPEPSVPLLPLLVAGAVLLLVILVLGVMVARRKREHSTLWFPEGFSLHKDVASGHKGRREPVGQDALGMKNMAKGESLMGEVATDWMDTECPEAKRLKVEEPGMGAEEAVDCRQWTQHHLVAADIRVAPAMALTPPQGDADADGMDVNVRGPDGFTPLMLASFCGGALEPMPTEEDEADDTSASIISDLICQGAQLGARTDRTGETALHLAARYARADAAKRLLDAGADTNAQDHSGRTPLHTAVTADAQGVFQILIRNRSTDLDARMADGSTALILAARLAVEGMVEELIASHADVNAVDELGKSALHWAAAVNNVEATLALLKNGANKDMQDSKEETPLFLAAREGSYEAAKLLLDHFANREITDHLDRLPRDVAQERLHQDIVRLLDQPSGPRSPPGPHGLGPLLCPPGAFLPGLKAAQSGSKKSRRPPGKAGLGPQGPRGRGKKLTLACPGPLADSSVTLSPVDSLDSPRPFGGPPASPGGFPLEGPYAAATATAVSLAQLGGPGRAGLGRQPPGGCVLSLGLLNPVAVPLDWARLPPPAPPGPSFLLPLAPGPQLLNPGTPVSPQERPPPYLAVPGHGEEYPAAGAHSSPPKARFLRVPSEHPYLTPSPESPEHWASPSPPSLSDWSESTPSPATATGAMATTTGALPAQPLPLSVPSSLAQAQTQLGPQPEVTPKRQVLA
SMILES,composite z-score [1],composite z-score [2],composite z-score [3],composite z-score [4],composite z-score [5],composite z-score [6],composite z-score [7],z-score [8],composite z-score [9],composite z-score [10],composite z-score [11],z-score [12],z-score [13],z-score [14],composite z-score [15],z-score [16],composite z-score [17],composite z-score [18],composite z-score [19],composite z-score [20]
COCCCNC(=O)[C@@H]1c2ccccc2C(=O)N(Cc2ccc(OC(F)(F)F)cc2)[C@H]1c1ccc(CO)cc1,-0.388,0.0383,0.015,0.235,0.329,0.244,0.617,-0.228 (inactive),0.541,1.03,1.34,-0.975 (inactive),-0.153 (inactive),-0.97 (inactive),2.36,-0.518 (inactive),-0.0687,0.489,0.554,-0.0949
CCCCC(=C=CC[C@H](O)c1ccc(CO)o1)CCO,-0.388,1.03,-0.109,0.0582,0.165,1.75,1.2,0.0699 (inactive),0.0508,0.0373,1.49,0.978 (inactive),-1.17 (inactive),-0.0978 (inactive),1.59,-0.14 (inactive),-0.258,1.31,0.683,-0.0041
CCCCCCc1nc(Cc2cc(OC)c(OC)c(OC)c2)cc2c1[Si](C(C)C)(C(C)C)O[C@H]2c1ccccc1,-0.557,0.251,-0.0599,0.0804,0.191,-0.0387,-0.712,-0.361 (inactive),0.0506,0.0677,0.811,0.153 (inactive),0.87 (inactive),0.0217 (inactive),-0.0751,-1.41 (inactive),-0.176,0.619,0.819,-0.0975
CC(C)C[C@@H]1NC(=O)[C@@]23C(=O)N[C@@H](Cc4ccccc4)C2[C@H](C)[C@@]2(C)O[C@H]2C3/C=C/C/C=C\CNC(=O)CNC1=O (stereo not given in full),-0.351,0.0664,-0.13,0.573,0.0474,0.458,0.325,-0.866 (inactive),-0.175,-0.48,0.514,-0.135 (inactive),-1.1 (inactive),-0.159 (inactive),2.23,-0.52 (inactive),0.0207,0.609,0.53,-0.0812
O=C(NCc1ccc(F)cc1)[C@H]1C[C@H]2C(=O)N3CCC[C@H]3C(=O)N2[C@H]1c1ccc(O)cc1,0.883,-0.554,-0.195,-0.216,-0.428,0.192,0.49,-0.29 (inactive),-0.819,-0.0772,0.0679,-1.04 (inactive),-1.47 (inactive),0.164 (inactive),-0.296,2.41 (inactive),-0.0963,-0.139,-0.484,-0.169
O=C(NCCN1CCOCC1)[C@@H]1c2ccccc2C(=O)N(Cc2ccc(OC(F)(F)F)cc2)[C@H]1c1ccc(CO)cc1,0.224,0.751,-0.0531,-0.315,0.0161,-0.181,0.569,-1.39 (inactive),-0.236,-0.0645,1.19,-1.58 (inactive),-0.748 (inactive),-0.846 (inactive),3.09,0.0461 (inactive),-0.0766,0.0807,-0.0807,-0.126
CCCCCCc1nc(-c2ccc(-c3ccc(Cl)c(Cl)c3)o2)cc2c1[Si](C(C)C)(C(C)C)OC2,0.0736,-0.207,-0.162,-0.632,-1.01,-0.14,0.262,1.25 (inactive),-0.634,-0.134,-0.849,-0.625 (inactive),-7.54 (inactive),3.66 (inactive),0.582,0.66 (inactive),-0.159,-0.561,-0.453,-0.257
O=C1O[C@@H](c2ccccc2)[C@@H](c2ccccc2)N2[C@@H](c3ccc(OCCO)cc3)[C@]3(C(=O)Nc4ccc(C#CC5(O)CCCCCC5)cc43)[C@@H](C(=O)Nc3nc4ccccc4s3)[C@H]12,-0.017,1.17,0.0649,0.517,1.46,1.51,1.24,2.48 (inactive),0.397,0.113,1.55,2.44 (inactive),1.19 (inactive),2.78 (inactive),2.96,0.799 (inactive),0.0769,1.18,1.07,0.191
O=C1C[C@@](C(=O)O)(c2ccc([N+](=O)[O-])cc2)[C@@H](c2ccc(CO)cc2)N1C1CCCCC1,-0.0207,0.748,0.137,0.687,1.46,1.63,1.21,-0.118 (inactive),0.905,-0.0645,1.54,1.24 (inactive),-1.36 (inactive),1.05 (inactive),3.12,0.397 (inactive),0.0909,0.333,1.15,-0.0409
O=C1[C@H]2C=C(I)[C@H](C[C@@H]2OCCCCCCO)[C@@]12CO2,-0.123,0.249,-0.169,0.0956,1.01,-0.715,-0.175,0.622 (inactive),-0.132,-0.183,-0.134,-1.5 (inactive),-2.19 (inactive),-0.384 (inactive),-0.505,-1.05 (inactive),-0.121,0.263,1.13,-0.133
COCCOC(=O)N1C(=O)[C@@]2(c3cc(C#CCCO)ccc31)[C@H](c1ccccc1OCCO)N1[C@H](c3ccccc3)[C@H](c3ccccc3)OC(=O)[C@H]1[C@@H]2C(N)=O,-0.455,-0.0702,-0.0723,0.758,1.3,1.55,1.22,-1.9 (inactive),0.806,-0.0645,1.55,1.48 (inactive),0.142 (inactive),2.99 (inactive),3.08,2.16 (inactive),-0.123,1.6,1.11,0.0111
COCCOC(=O)N1C(=O)[C@@]2(c3cc(C#CCC(C(=O)OC)C(=O)OC)ccc31)[C@H](C(=O)Nc1nc3ccccc3s1)[C@H]1C(=O)O[C@H](c3ccccc3)[C@H](c3ccccc3)N1[C@@H]2c1ccc(OCCO)cc1,0.357,0.773,0.224,0.81,1.22,0.166,1.23,4.17 (inactive),0.853,-0.0699,1.54,1.74 (inactive),0.657 (inactive),2.14 (inactive),1.43,1.43 (inactive),0.483,1.89,1.05,0.232
COc1ccc([Si](C)(C)[C@H]2[C@H](CCO)O[C@@]3(C(=O)N(Cc4cccc(N5C(=O)c6ccccc6Oc6ccccc65)c4)c4ccccc43)[C@@H]2C)cc1,0.115,-0.672,-0.0645,0.462,0.139,0.962,1.02,-1.19 (inactive),-0.278,-0.132,0.891,2.14 (inactive),-0.506 (inactive),23.1 (active),1.51,1.03 (inactive),-0.118,-0.202,0.451,-0.108
COCCOC(=O)N1C(=O)[C@@]2(c3ccccc31)[C@H](C(=O)N1CCN(c3ncccn3)CC1)[C@H]1C(=O)O[C@H](c3ccccc3)[C@H](c3ccccc3)N1[C@@H]2c1ccccc1OCCO,-0.287,0.514,0.168,0.7,0.827,0.111,1.13,-1.12 (inactive),0.244,-0.0919,1.49,1.13 (inactive),0.185 (inactive),7.39 (inactive),2.61,1.97 (inactive),-0.0366,1.18,1.07,-0.067
COC(=O)C(CC#Cc1ccc2c(c1)[C@]1(C(=O)N2)[C@H](C(=O)NC[C@H](O)c2ccccc2)[C@H]2C(=O)O[C@H](c3ccccc3)[C@H](c3ccccc3)N2[C@@H]1c1ccccc1OCCO)C(=O)OC,-0.266,0.423,-0.0996,0.558,1.08,1.27,1.3,0.0111 (inactive),0.254,0.0749,1.54,2.15 (inactive),-0.247 (inactive),2.59 (inactive),2.89,2.13 (inactive),-0.0598,0.8,1.12,-0.0332
COC(=O)C(CC#Cc1ccc2c(c1)[C@]1(C(=O)N2)[C@H](c2ccccc2OCCO)N2[C@H](c3ccccc3)[C@H](c3ccccc3)OC(=O)[C@H]2[C@@H]1C(=O)N1CCc2cc(OC)c(OC)cc2C1)C(=O)OC,-0.152,0.179,-0.0087,0.382,1.15,0.834,1.3,-1.14 (inactive),0.383,-0.374,1.53,2.1 (inactive),1.13 (inactive),4.27 (inactive),3.01,0.463 (inactive),-0.174,1.08,1.09,0.0355
CCCCC(O)C1C=CC2C(=O)N(c3ccccc3)C(=O)C2N1Nc1ccc([N+](=O)[O-])cc1 (stereo not given),0.108,0.0331,-0.0004,0.531,1.06,1.58,1.35,0.456 (inactive),1.27,-0.154,1.55,-0.676 (inactive),0.429 (inactive),0.154 (inactive),3.68,0.916 (inactive),-0.144,0.146,1.11,-0.0828
COC(=O)[C@@]1(Cc2ccccc2)[C@H]2c3cc(C(=O)N(C)C)n(CCO)c3C[C@H]2CN1C(=O)c1ccccc1,0.348,0.0312,0.152,1.14,1.39,1.93,1.17,1.27 (inactive),0.647,-0.418,0.805,0.136 (inactive),0.612 (inactive),0.26 (inactive),4.04,-0.508 (inactive),0.381,-0.779,1.02,0.418
CCCN1C(=O)[C@]2(CCC(=O)OC(C)(C)C)N=C(c3ccc(OCCCO)cc3)O[C@@H]2c2ccccc21,0.678,1.24,-0.0136,0.152,0.399,0.421,1.07,0.177 (inactive),0.0678,-0.0645,1.52,-1.93 (inactive),-0.474 (inactive),1.5 (inactive),1.62,0.916 (inactive),0.151,1.37,0.571,-0.134
